Potency and affinity values are given separately.
Columns and labels:
Klebsiella pneumoniae = details: Concentration 32 ug.mL-1; ASSAY_TEST Inhibition of Bacterial Growth; detection method Absorption (OD600); MEDIA CAMHB; plate type 384well; NBS; CORNING #3640; time 18 hr
Candida albicans = details: 32 ug/mL
Cryptococcus neoformans = details: Concentration 32 ug.mL-1; ASSAY_TEST Inhibition of Fungal Growth; detection method Resazurin; Absorption (OD600-OD570); plate type 384well; NBS; CORNING #3640

Question: For `O=[N+]([O-])c1ccc(-c2ccccc2Nc2ccccc2Br)cc1`, which Inhibition (Klebsiella pneumoniae) is on record?
Answer: The Inhibition was 7.18%.

Question: And the Inhibition (Candida albicans)?
Answer: The Inhibition was 4.47%.

Question: What about the Inhibition (Cryptococcus neoformans) of the same compound?
Answer: Its Inhibition is 1.33%.

Question: How did the Inhibition (Klebsiella pneumoniae) turn out when `O=[N+]([O-])c1ccc(-c2c(Nc3ccccc3)cccc2-c2ccccc2)cc1` was run?
Answer: The Inhibition was 6.43%.

Question: And the Inhibition (Candida albicans)?
Answer: The Inhibition was 7.71%.

Question: What about the Inhibition (Cryptococcus neoformans) of the same compound?
Answer: The Inhibition was 2.38%.

Question: Which results are given for `O=[N+]([O-])c1ccc2c3ccccc3n(-c3ccccc3)c2c1`?
Answer: Inhibition (Klebsiella pneumoniae): 5.72%; Inhibition (Candida albicans): 8.19%; Inhibition (Cryptococcus neoformans): 2.74%

Question: For `CC[C@@H](Nc1ccccc1-c1c(Cl)cc(Br)cc1Cl)c1ccccc1`, which Inhibition (Klebsiella pneumoniae) is on record?
Answer: Its Inhibition is 20.15%.

Question: And the Inhibition (Candida albicans)?
Answer: The Inhibition was 9.45%.

Question: And the Inhibition (Cryptococcus neoformans)?
Answer: Its Inhibition is 0.76%.

Question: Which results are given for `Cc1ccccc1Nc1ccccc1-c1ccc([N+](=O)[O-])cc1`?
Answer: Inhibition (Klebsiella pneumoniae): -1.35%; Inhibition (Candida albicans): -0.09%; Inhibition (Cryptococcus neoformans): -1.9%

Question: With `COc1cccc(Nc2ccccc2)c1-c1c(Cl)cc(Br)cc1Cl` as the compound, how does the Inhibition (Klebsiella pneumoniae) read?
Answer: Its Inhibition is 24.48%.

Question: What about the Inhibition (Candida albicans) of the same compound?
Answer: The Inhibition was 23.8%.

Question: What about the Inhibition (Cryptococcus neoformans) of the same compound?
Answer: The Inhibition was 9.7%.

Question: How did the Inhibition (Klebsiella pneumoniae) turn out when `Cc1cccc(C)c1Nc1ccccc1-c1ccccc1[N+](=O)[O-]` was run?
Answer: Its Inhibition is 2.08%.

Question: And the Inhibition (Candida albicans)?
Answer: Its Inhibition is 6.73%.

Question: And the Inhibition (Cryptococcus neoformans)?
Answer: Its Inhibition is 4.1%.

Question: Which results are given for `O=[N+]([O-])c1ccc(-c2cccc3c2[nH]c2ccccc23)cc1`?
Answer: Inhibition (Klebsiella pneumoniae): 2.37%; Inhibition (Candida albicans): 4.69%; Inhibition (Cryptococcus neoformans): -0.08%

Question: What does the source list for `O=[N+]([O-])c1ccc(-c2ccccc2N(Cc2ccccc2)c2ccccc2)cc1`?
Answer: Inhibition (Klebsiella pneumoniae): 8.4%; Inhibition (Candida albicans): 8.51%; Inhibition (Cryptococcus neoformans): 2.22%

Question: How did the Inhibition (Klebsiella pneumoniae) turn out when `COc1cccc(Nc2ccccc2)c1-c1ccc([N+](=O)[O-])cc1` was run?
Answer: The Inhibition was -2.96%.

Question: What about the Inhibition (Candida albicans) of the same compound?
Answer: Its Inhibition is 7.07%.

Question: And the Inhibition (Cryptococcus neoformans)?
Answer: Its Inhibition is 1.49%.

Question: What does the source list for `O=[N+]([O-])c1ccc(-c2ccccc2Nc2ccccc2)cc1C(F)(F)F`?
Answer: Inhibition (Klebsiella pneumoniae): 20.57%; Inhibition (Candida albicans): 12.5%; Inhibition (Cryptococcus neoformans): 2.9%

Question: For `COc1cc([N+](=O)[O-])ccc1-c1c(Nc2ccccc2)cccc1OC`, which Inhibition (Klebsiella pneumoniae) is on record?
Answer: The Inhibition was 14.15%.

Question: What about the Inhibition (Candida albicans) of the same compound?
Answer: The Inhibition was 5.26%.

Question: What about the Inhibition (Cryptococcus neoformans) of the same compound?
Answer: The Inhibition was -2.27%.

Question: Which results are given for `O=[N+]([O-])c1ccc(-c2c(Nc3ccccc3)ccc3ccccc23)cc1`?
Answer: Inhibition (Klebsiella pneumoniae): -5.26%; Inhibition (Candida albicans): 1.64%; Inhibition (Cryptococcus neoformans): 0.54%

Question: Which Inhibition (Klebsiella pneumoniae) does the source give for `COc1cc([N+](=O)[O-])ccc1-c1ccccc1Nc1ccccc1` here?
Answer: Its Inhibition is 18.46%.

Question: What about the Inhibition (Candida albicans) of the same compound?
Answer: The Inhibition was 5.71%.

Question: What about the Inhibition (Cryptococcus neoformans) of the same compound?
Answer: Its Inhibition is -0.44%.

Question: `Clc1cc(Br)cc(Cl)c1-c1ccccc1Nc1ccccc1` was tested. Which Inhibition (Klebsiella pneumoniae) did it give?
Answer: Its Inhibition is 1.2%.

Question: And the Inhibition (Candida albicans)?
Answer: The Inhibition was 5.55%.

Question: And the Inhibition (Cryptococcus neoformans)?
Answer: Its Inhibition is 2.48%.

Question: With `c1ccc(Nc2ccccc2-c2ncccn2)cc1` as the compound, how does the Inhibition (Klebsiella pneumoniae) read?
Answer: Its Inhibition is 8.33%.

Question: What about the Inhibition (Candida albicans) of the same compound?
Answer: Its Inhibition is 12.1%.

Question: And the Inhibition (Cryptococcus neoformans)?
Answer: The Inhibition was 7.92%.

Question: With `CN(c1ccccc1)c1ccccc1-c1ccc([N+](=O)[O-])cc1` as the compound, how does the Inhibition (Klebsiella pneumoniae) read?
Answer: Its Inhibition is 13.85%.

Question: And the Inhibition (Candida albicans)?
Answer: The Inhibition was 4.63%.

Question: And the Inhibition (Cryptococcus neoformans)?
Answer: The Inhibition was 1.49%.

Question: `Cc1cc([N+](=O)[O-])ccc1-c1ccccc1N(C)c1ccccc1` was tested. Which Inhibition (Klebsiella pneumoniae) did it give?
Answer: Its Inhibition is -15.08%.

Question: And the Inhibition (Candida albicans)?
Answer: The Inhibition was 5.96%.

Question: And the Inhibition (Cryptococcus neoformans)?
Answer: The Inhibition was -0.44%.

Question: Which results are given for `CC(=O)c1ccc(-c2ccccc2Nc2ccccc2)cc1`?
Answer: Inhibition (Klebsiella pneumoniae): 4.21%; Inhibition (Candida albicans): 1.55%; Inhibition (Cryptococcus neoformans): 0.86%

Question: What does the source list for `O=[N+]([O-])c1cc(Cl)c(-c2ccccc2Nc2ccccc2)c(Cl)c1`?
Answer: Inhibition (Klebsiella pneumoniae): -1.39%; Inhibition (Candida albicans): 6.95%; Inhibition (Cryptococcus neoformans): -0.86%

Question: For `Cc1cc(C)c(Nc2ccccc2-c2ccc([N+](=O)[O-])cc2)c(C)c1`, which Inhibition (Klebsiella pneumoniae) is on record?
Answer: The Inhibition was -16.56%.

Question: And the Inhibition (Candida albicans)?
Answer: The Inhibition was 7.08%.

Question: What about the Inhibition (Cryptococcus neoformans) of the same compound?
Answer: The Inhibition was 1.01%.

Question: How did the Inhibition (Klebsiella pneumoniae) turn out when `COc1ccc(Nc2ccccc2-c2ccc([N+](=O)[O-])cc2)cc1` was run?
Answer: The Inhibition was 12.08%.

Question: What about the Inhibition (Candida albicans) of the same compound?
Answer: The Inhibition was 5.77%.

Question: And the Inhibition (Cryptococcus neoformans)?
Answer: The Inhibition was 2.27%.

Question: `O=[N+]([O-])c1ccc(-c2ccccc2Nc2ccccc2)cc1` was tested. Which Inhibition (Klebsiella pneumoniae) did it give?
Answer: Its Inhibition is -3.59%.

Question: And the Inhibition (Candida albicans)?
Answer: Its Inhibition is 9.3%.

Question: What about the Inhibition (Cryptococcus neoformans) of the same compound?
Answer: Its Inhibition is 1.06%.

Question: Which Inhibition (Klebsiella pneumoniae) does the source give for `N#Cc1ccc(-c2ccccc2Nc2ccccc2)cc1` here?
Answer: The Inhibition was 9.14%.

Question: And the Inhibition (Candida albicans)?
Answer: The Inhibition was 10.8%.

Question: And the Inhibition (Cryptococcus neoformans)?
Answer: The Inhibition was 2.95%.

Question: `O=[N+]([O-])c1ccc(-c2ccccc2Nc2ccccc2)cc1F` was tested. Which Inhibition (Klebsiella pneumoniae) did it give?
Answer: The Inhibition was 14.23%.

Question: What about the Inhibition (Candida albicans) of the same compound?
Answer: Its Inhibition is 8.22%.

Question: What about the Inhibition (Cryptococcus neoformans) of the same compound?
Answer: Its Inhibition is 3.42%.

Question: What does the source list for `O=[N+]([O-])c1ccc(-c2ccccc2Nc2ccccc2)c(Cl)c1`?
Answer: Inhibition (Klebsiella pneumoniae): 13.74%; Inhibition (Candida albicans): 10.1%; Inhibition (Cryptococcus neoformans): 1.38%

Question: Which results are given for `COc1cccc(N(C)c2cccc(OC)c2-c2ccc([N+](=O)[O-])cc2C)c1`?
Answer: Inhibition (Klebsiella pneumoniae): 4.9%; Inhibition (Candida albicans): 3.58%; Inhibition (Cryptococcus neoformans): -0.6%
